# In the supplement of paper PMC6555819:
# Experiments:
# Experiment in all cases: PBM binding z-score (relative to random genomic background probes); higher = stronger binding; sequences stand for … in GC…GCGATTGACAGCGTAGAATGAAGG
# [1] = test system: RARb homodimer (NR concentration 270 nM)
# Method in brief: (§1)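 For binding z-scores, the reference was random background probes on custom Agilent 4×180K protein-binding microarrays. These arrays were incubated 1 h with ligand-free nuclear receptor dimers in PBS pH 7.4, 2% milk, 0.02% Triton X-100, 1 mM DTT, 0.2 mg/mL BSA and 0.4 mg/ml salmon testes DNA. Fluorescence was scanned after antibody detection of each partner (one per run) and regression-normalized.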
# [2] = test system: RARg:RXRa (NR concentration 270 nM, RXRa partner concentration 90 nM)
# Method in brief: as §1
# [3] = test system: RARg homodimer (NR concentration 270 nM)
# Method in brief: as §1
# [4] = test system: RXRa DBDmut IVT, anti-RXR (DBD mutation: RXRa K156A/R161A, NR concentration 90 nM)
# Method in brief: as §1
# [5] = test system: RXRa homodimer (NR concentration 180 nM)
# Method in brief: as §1
# [6] = test system: THRa:RXRa (NR concentration 90 nM, RXRa partner concentration 90 nM)
# Method in brief: as §1
# [7] = test system: THRa homodimer (NR concentration 90 nM)
# Method in brief: as §1
# [8] = test system: VDR homodimer (NR concentration 270 nM)
# Method in brief: as §1
sequence,measurement,setting,value
TCGAGTAGGTTACGGGCATTCAGAATGGCGTCGA,PBM binding z-score,[1],0.362
same,PBM binding z-score,[2],0.594
same,PBM binding z-score,[3],0.594
same,PBM binding z-score,[4],-0.00223
same,PBM binding z-score,[5],0.855
same,PBM binding z-score,[6],0.116
same,PBM binding z-score,[7],-0.913
same,PBM binding z-score,[8],-0.716
CGAATTAGGTCAGAACAGGACAGTGAAGGATGAT,PBM binding z-score,[1],2.36
same,PBM binding z-score,[2],2.65
same,PBM binding z-score,[3],3.43
same,PBM binding z-score,[4],0.886
same,PBM binding z-score,[5],1.29
same,PBM binding z-score,[6],3.86
same,PBM binding z-score,[7],1.01
same,PBM binding z-score,[8],0.142
ATATGTAGGTTACATCAGGGTCATTCAGGCTATG,PBM binding z-score,[1],3.47
same,PBM binding z-score,[2],4.16
same,PBM binding z-score,[3],2.29
same,PBM binding z-score,[4],1.46
same,PBM binding z-score,[5],4.28
same,PBM binding z-score,[6],4.05
same,PBM binding z-score,[7],2.29
same,PBM binding z-score,[8],3.17
GGAACGAGGGCATTCGAGTTGAAAGCATGGCGAT,PBM binding z-score,[1],0.677
same,PBM binding z-score,[2],1.02
same,PBM binding z-score,[3],1.19
same,PBM binding z-score,[4],3.05
same,PBM binding z-score,[5],1.12
same,PBM binding z-score,[6],3.9
same,PBM binding z-score,[7],-0.523
same,PBM binding z-score,[8],3.1
ATCTCTAGGTAAAAGTTCAGTGGATCCCGAGGAT,PBM binding z-score,[1],2.32
same,PBM binding z-score,[2],2.02
same,PBM binding z-score,[3],2.08
same,PBM binding z-score,[4],0.861
same,PBM binding z-score,[5],1.53
same,PBM binding z-score,[6],1.2
same,PBM binding z-score,[7],0.272
same,PBM binding z-score,[8],1.72
TGTGCTAGGTCAACGATGGTCAGCTAATCTGCTA,PBM binding z-score,[1],3.4
same,PBM binding z-score,[2],3.88
same,PBM binding z-score,[3],5.19
same,PBM binding z-score,[4],0.342
same,PBM binding z-score,[5],2.45
same,PBM binding z-score,[6],3
same,PBM binding z-score,[7],0.529
same,PBM binding z-score,[8],-0.186
TCTAGTTGGTCAAAGCTCACACACTCGAAATGCG,PBM binding z-score,[1],0.587
same,PBM binding z-score,[2],0.584
same,PBM binding z-score,[3],0.77
same,PBM binding z-score,[4],1.37
same,PBM binding z-score,[5],0.769
same,PBM binding z-score,[6],0.0893
same,PBM binding z-score,[7],0.269
same,PBM binding z-score,[8],0.0543
